{"source": "the supplement of paper PMC8728848", "binders": {"B1": {"name": "GS13686A-pdi-553-26-553 (Parabacteroides distasonis) (protein)", "chain": "NENPDKPTDDVNYNMNEPRLASTLRGGLIIEGNVEQRLKPLQIDFYSQMTVDGGGWGTKNYIQDDEWNNLVWEEYLKQIASINIVIRSLTEKDKDAYANTIAFARIWRVYVHTLAADKFGPMPFPAYEIVEANPPYKSLKDIYDEYFRELDAAINGFNDSAQPIFSDAGIDLIYKNDVSKWKRFANSLRLRLAVRLTEVDQEKCIAEANAAISSPAGLISDKADNAYMPPKADGSWGQDYNYTMFQITWSGPICMSKSVEKLVTNIGGVAWPQGVVNQTSGVAVSSVHPEKVDPRAPKIFQPGIENGDWKGLVYGPKAEEANTGIYQSKQCAELGFIIKDGYPYKSRPYDLFLSEEVHFLKAELYARGFIAGDAKSEYEAGVRASFATWGVTSEVDDYLTSTEKNEAGTSARYDDQQGAGNTALEKIITQKYIAGIPDLAQEGWNDKRRLNLPRLDVAVYRDQAVYNNNDKDILKSANFIKRMRYPTKESLINATEYEKGKSMLGGKGDIVSTPLWWDKNSNYCTSSK"}}, "test_in_all_cases": "glycan array binding signal (z-score within array); higher = stronger binding", "conditions_in_all_cases": "glycan notation: IUPAC condensed, linker removed", "key": {"[1]": {"molecular_target": "Gal(b1-4)GlcNAc(b1-6)[Gal(b1-4)GlcNAc(b1-3)]GalNAc", "outline": "(§1)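 The Consortium for Functional Glycomics database supplied 3228 glycan arrays, of which those lacking an available protein sequence were dropped. The binding signal, a within-array Z-score, was averaged across arrays of the same protein sequence and across linkers. Negative scores can be read as non-binding.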"}, "[2]": {"molecular_target": "Gal3S(b1-4)[Fuc(a1-3)]Glc6S", "outline": "as §1"}, "Gal6S(b1-3)GlcNAc": {"molecular_target": "Gal6S(b1-3)GlcNAc", "outline": "as §1"}, "Gal6S(b1-4)GlcNAc6S": {"molecular_target": "Gal6S(b1-4)GlcNAc6S", "outline": "as §1"}, "GalNAc(b1-4)Gal(b1-4)Glc": {"molecular_target": "GalNAc(b1-4)Gal(b1-4)Glc", "outline": "as §1"}, "[3]": {"molecular_target": "GalNAc(b1-4)GlcNAc(b1-3)GalNAc(b1-4)GlcNAc", "outline": "as §1"}, "[4]": {"molecular_target": "GlcNAc(b1-2)[GlcNAc(b1-4)]Man(a1-3)[GlcNAc(b1-4)][GlcNAc(b1-2)[GlcNAc(b1-6)]Man(a1-6)]Man(b1-4)GlcNAc(b1-4)GlcNAc", "outline": "as §1"}, "GlcNAc(b1-4)GlcNAc": {"molecular_target": "GlcNAc(b1-4)GlcNAc", "outline": "as §1"}, "[5]": {"molecular_target": "GlcNAc(b1-6)Gal(b1-4)GlcNAc", "outline": "as §1"}, "[6]": {"molecular_target": "Man(a1-2)Man(a1-2)Man(a1-6)[Man(a1-3)]Man", "outline": "as §1"}, "Man(a1-2)Man(a1-3)Man": {"molecular_target": "Man(a1-2)Man(a1-3)Man", "outline": "as §1"}, "Man(a1-6)Man": {"molecular_target": "Man(a1-6)Man", "outline": "as §1"}, "MurNAc(b1-4)GlcNAc": {"molecular_target": "MurNAc(b1-4)GlcNAc", "outline": "as §1"}, "[7]": {"molecular_target": "Neu5Ac(a2-3)Gal(b1-3)GalNAc(b1-4)[Neu5Ac(a2-3)]Gal(b1-4)Glc", "outline": "as §1"}, "[8]": {"molecular_target": "Neu5Ac(a2-3)Gal(b1-3)GlcNAc(b1-2)Man(a1-3)[Neu5Ac(a2-3)Gal(b1-3)GlcNAc(b1-2)Man(a1-6)]Man(b1-4)GlcNAc(b1-4)GlcNAc", "outline": "as §1"}, "[9]": {"molecular_target": "Neu5Ac(a2-3)Gal(b1-3)GlcNAc(b1-3)Gal(b1-4)GlcNAc", "outline": "as §1"}, "[10]": {"molecular_target": "Neu5Ac(a2-3)Gal(b1-3)GlcNAc(b1-6)GalNAc", "outline": "as §1"}, "[11]": {"molecular_target": "Neu5Ac(a2-3)Gal(b1-3)[Fuc(a1-4)]GlcNAc(b1-3)Gal(b1-3)[Fuc(a1-4)]GlcNAc", "outline": "as §1"}, "[12]": {"molecular_target": "Neu5Ac(a2-3)Gal(b1-3)[Neu5Ac(a2-6)]GlcNAc(b1-3)[Fuc(a1-3)[Gal(b1-4)]GlcNAc(b1-6)]Gal(b1-4)Glc", "outline": "as §1"}, "[13]": {"molecular_target": "Neu5Ac(a2-3)Gal(b1-4)GlcNAc(b1-2)Man(a1-3)[Neu5Ac(a2-6)Gal(b1-4)GlcNAc(b1-2)Man(a1-6)]Man(b1-4)GlcNAc(b1-4)GlcNAc", "outline": "as §1"}, "[14]": {"molecular_target": "Neu5Ac(a2-3)Gal(b1-4)GlcNAc(b1-2)[Neu5Ac(a2-3)Gal(b1-4)GlcNAc(b1-4)]Man(a1-3)[GlcNAc(b1-4)][Neu5Ac(a2-3)Gal(b1-4)GlcNAc(b1-2)[Neu5Ac(a2-3)Gal(b1-4)GlcNAc(b1-6)]Man(a1-6)]Man(b1-4)GlcNAc(b1-4)GlcNAc", "outline": "as §1"}, "[15]": {"molecular_target": "Neu5Ac(a2-3)Gal(b1-4)GlcNAc(b1-3)Gal(b1-3)GlcNAc", "outline": "as §1"}, "Neu5Ac(a2-6)Gal": {"molecular_target": "Neu5Ac(a2-6)Gal", "outline": "as §1"}, "[16]": {"molecular_target": "Neu5Ac(a2-6)Gal(b1-3)GlcNAc(b1-3)[Gal(b1-4)GlcNAc(b1-6)]Gal(b1-4)Glc", "outline": "as §1"}, "[17]": {"molecular_target": "Neu5Ac(a2-6)Gal(b1-4)GlcNAc(b1-2)Man(a1-3)[Man(a1-6)]Man(b1-4)GlcNAc(b1-4)GlcNAc", "outline": "as §1"}, "[18]": {"molecular_target": "Neu5Ac(a2-6)Gal(b1-4)GlcNAc(b1-2)Man(a1-3)[Neu5Ac(a2-6)Gal(b1-4)GlcNAc(b1-2)Man(a1-6)]Man(b1-4)GlcNAc(b1-4)[Fuc(a1-6)]GlcNAc", "outline": "as §1"}, "[19]": {"molecular_target": "Neu5Ac(a2-6)Gal(b1-4)GlcNAc(b1-2)Man(a1-6)[Gal(b1-4)GlcNAc(b1-2)Man(a1-3)]Man(b1-4)GlcNAc(b1-4)GlcNAc", "outline": "as §1"}, "[20]": {"molecular_target": "Neu5Gc(a2-3)Gal(b1-4)[Fuc(a1-3)]GlcNAc", "outline": "as §1"}, "[21]": {"molecular_target": "Neu5Gc(a2-8)Neu5Gc(a2-3)Gal(b1-4)GlcNAc(b1-3)Gal(b1-4)GlcNAc", "outline": "as §1"}}, "note": "The entries come from a sample that favours the strongest signals as a whole."}
{"binder": "B1", "values": [{"measurement": "glycan array binding signal (z-score)", "setting": "[1]", "value": -0.002}, {"measurement": "glycan array binding signal (z-score)", "setting": "[2]", "value": 0.425}, {"measurement": "glycan array binding signal (z-score)", "setting": "Gal6S(b1-3)GlcNAc", "value": 22.6}, {"measurement": "glycan array binding signal (z-score)", "setting": "Gal6S(b1-4)GlcNAc6S", "value": -0.176}, {"measurement": "glycan array binding signal (z-score)", "setting": "GalNAc(b1-4)Gal(b1-4)Glc", "value": 0.208}, {"measurement": "glycan array binding signal (z-score)", "setting": "[3]", "value": 0.492}, {"measurement": "glycan array binding signal (z-score)", "setting": "[4]", "value": -0.24}, {"measurement": "glycan array binding signal (z-score)", "setting": "GlcNAc(b1-4)GlcNAc", "value": -0.294}, {"measurement": "glycan array binding signal (z-score)", "setting": "[5]", "value": -0.023}, {"measurement": "glycan array binding signal (z-score)", "setting": "[6]", "value": -0.073}, {"measurement": "glycan array binding signal (z-score)", "setting": "Man(a1-2)Man(a1-3)Man", "value": -0.226}, {"measurement": "glycan array binding signal (z-score)", "setting": "Man(a1-6)Man", "value": 0.458}, {"measurement": "glycan array binding signal (z-score)", "setting": "MurNAc(b1-4)GlcNAc", "value": -0.226}, {"measurement": "glycan array binding signal (z-score)", "setting": "[7]", "value": -0.071}, {"measurement": "glycan array binding signal (z-score)", "setting": "[8]", "value": -0.099}, {"measurement": "glycan array binding signal (z-score)", "setting": "[9]", "value": -0.307}, {"measurement": "glycan array binding signal (z-score)", "setting": "[10]", "value": 3.88}, {"measurement": "glycan array binding signal (z-score)", "setting": "[11]", "value": -0.153}, {"measurement": "glycan array binding signal (z-score)", "setting": "[12]", "value": -0.086}, {"measurement": "glycan array binding signal (z-score)", "setting": "[13]", "value": 1.01}, {"measurement": "glycan array binding signal (z-score)", "setting": "[14]", "value": 0.051}, {"measurement": "glycan array binding signal (z-score)", "setting": "[15]", "value": -0.389}, {"measurement": "glycan array binding signal (z-score)", "setting": "Neu5Ac(a2-6)Gal", "value": -0.025}, {"measurement": "glycan array binding signal (z-score)", "setting": "[16]", "value": 2}, {"measurement": "glycan array binding signal (z-score)", "setting": "[17]", "value": 0.341}, {"measurement": "glycan array binding signal (z-score)", "setting": "[18]", "value": 0.391}, {"measurement": "glycan array binding signal (z-score)", "setting": "[19]", "value": 0.126}, {"measurement": "glycan array binding signal (z-score)", "setting": "[20]", "value": 0.009}, {"measurement": "glycan array binding signal (z-score)", "setting": "[21]", "value": -0.323}]}
